Test results published in PubChem BioAssay (NCATS).
Inconclusive results are not listed. Entries that show only a call come without a potency. Activity calls are given as the source filed them. Calls follow the shape of the dose curve; as a rule, active = well fitted inhibition curve with a large enough effect; inconclusive = small, poorly fitted or top-dose-only effect; inactive = no such curve, though single readings can be large or run the other way.

The compounds below were run on Zika virus NS2B-NS3 protease (unlinked complex) (assay: Primary screen GU Rhodamine qHTS for Zika virus inhibitors: Unlinked NS2B-NS3 protease assay (AID 1347159; also: nearly all actives have a fitted effect of over 60% in size)). Details: Recombinant ZIKV NS2B-NS3 protease, Rhodamine110 substrate fluorescence; series mostly up to 107 µM.
Description: Avindra Nath, Ph.D., National Institute of Neurological Disorders and Stroke (NINDS), Bethesda, MD
Radhakrishnan Padmanabhan, Ph.D., Georgetown University (GU), Washington D.C.
Zika Virus causes congenital defects, including microcephaly and is associated with Guillain-Barre syndrome, eningoencephalitis and myelitis in infected adult. […] Using a target-based approach, we hope to establish a screening paradigm to uncover novel, cell-active NS2B-NS3 protease (Zika Virus) specific inhibitors from NCATS' collection of small molecules using qHTS.
Four assay panel was created to identify potential Zika Virus inhibitors. Namely, (1) GU unlinked NS2B-NS3 AMC tagged protease qHTS, (2) GU unlinked NS2B-NS3 Rhodamine tagged protease qHTS, (3) NINDS linked NS2B-NS3 AMC tagged protease qHTS, (4) NINDS linked NS2B-NS3 Rhodamine tagged protease qHTS. Active compounds were re-acquired and re-screened to confirm inhibition. Inhibitors were further screened against various confirmatory and counterscreens in dose response format.
Early Translation Branch (ETB)
National Center for Advancing Translational Sciences (NCATS), Rockville, MD
National Institute of Health (NIH), Bethesda, Maryland
Padmanabhan lab provided the NS2B hydrophilic domain and NS3 protease domain in a noncovalent complex used for the unlinked assay. Control compound aprotinin is obtained from Thermo Scientific (#78432; Waltham, Massachusetts). Rhodamine110 substrate ([N-Cbz]-Nle-Lys-Arg-Arg-Rhod110-Arg-Arg-Lys-Nle-[N-Cbz]) was purchased from either Genscript or Bachem.
1536-well Protease (Rhodamine110 Substrate) Assay:
Briefly, 3 microL of enzyme (25 nM final concentration), in assay buffer (10 mM Tris-HCl pH 8.0 with 0.01% Tween 20) were dispensed into a 1,536-well solid-bottom black plate (Greiner Bio One, Monroe, NC). Twenty-three nL of compounds (final concentration range 7.28 nM to 114 microM) or control Aprotinin (final concentration range 3.47 nM to 114 microM) were transferred via Wako Pin-tool (Wako Automation, Richmond, VA). Samples were incubated (room temperature, protected from light) for 15 minutes followed by a 1 microL Rhodamine110 substrate addition (1.5 microM final concentration). Plates were then immediately read on a ViewLux High-throughput CCD imager (PerkinElmer, Waltham, MA) equipped with FITC fluorescence optics (480(20) nm excitation, 540(25) nm emission), then incubated (room temperature, protected from light) for 15 minutes (~15% conversion). The change in fluorescence intensity over the 15-minute reaction period was normalized against no-inhibitor and no-enzyme controls and the resulting percent inhibition data were fitted to a 4-parameter Hill equation. Aprotinin was used as intraplate control.
Potency is read from the fitted curve at half-maximal effect.

| SMILES | Potency |
| --- | --- |
| CCOC(=O)C(CCc1ccccc1)NC(C)C(=O)N1C(=O)N(C)CC1C(=O)O (stereo not given) | inactive |
| Cc1ccc(NC(=O)Nc2cc(C(F)(F)F)ccc2F)cc1Nc1ccc2c(c1)NC(=O)/C2=C\c1ccc[nH]1 | 39.8 µM (active) |
| COc1cc(-c2ncn(/C=C\C(=O)OC(C)C)n2)cc(C(F)(F)F)c1 | inactive |
| CNC(=O)c1ccccc1Nc1cc(Nc2ccc(N3CCOCC3)cc2OC)ncc1C(F)(F)F | inactive |
| COc1ccc(Cl)c(Nc2nc3ccccc3nc2NS(=O)(=O)c2cccc(NC(=O)C(C)(C)N)c2)c1 | 7.94 µM (active) |
| O=C(OC[C@@]1(O)CO[C@@H](O[C@H]2[C@H](Oc3ccc(O)cc3)O[C@H](CO)[C@@H](O)[C@@H]2O)[C@@H]1O)c1ccc(O)cc1 | inactive |
| CC12CCC(OC3OC(CO)C(O)C(OC4OC(CO)C(O)C(O)C4O)C3O)CC1=CCC1C2CCC2(C)/C(=C3/COC(=O)C3)CCC12O (stereo not given) | inactive |
| CC1(C)CC(=O)C2=C(C1)NC(=S)NC2c1cccc(O)c1 (stereo not given) | inactive |
| CC1=C(C(=O)O)/C(=C\CO[C@@H]2O[C@H](CO)[C@@H](O)[C@H](O)[C@H]2O)C(OC(=O)/C=C/c2ccc(O)cc2)C1 (stereo not given in full) | inactive |
| NCc1ccc(Nc2ncc(F)c(Nc3ccccc3)n2)cc1 | inactive |
| C=C1C(=O)OC2CC3(C)C(CC12)C(C)=CC(O)C3OC(C)=O (stereo not given) | 25.1 µM (active) |
| CC1=C(C)C(=O)OC(C(C)C2CCC3C4C5OC5C5(O)CC(OC6OC(CO)C(OC7OC(C)C(O)C(O)C7O)C(O)C6O)CC(O)C5(C)C4CCC23C)C1 (stereo not given) | inactive |
| C=C1C[C@]23C[C@H]1CC[C@H]2C1=C[C@H]2OC(=O)[C@@](C)([C@H]1[C@@H]3C(=O)O)[C@H]2O | inactive |
| Cc1cc(C(=O)Nc2cccc(C(=O)Nc3cccc(C(F)(F)F)c3)c2)on1 | inactive |
| CC1=CC(=O)C(=C(C)C)CC2C1CCC2(C)O (stereo not given) | inactive |
| CC(C)=CC/C=C(\C)[C@H]1CC[C@]2(C)[C@@H]1[C@H](O)C[C@@H]1[C@@]3(C)CC[C@H](O)C(C)(C)[C@@H]3[C@@H](O[C@@H]3O[C@H](CO)[C@@H](O)[C@H](O)[C@H]3O)C[C@]12C | inactive |
| COC(=O)c1ccnc(-c2cc(C(=O)NCCc3ccccc3)ccn2)c1 | inactive |
| COc1cccc2cc3c(c(O[C@@H]4O[C@H](CO[C@@H]5O[C@H](CO)[C@@H](O)[C@H](O)[C@H]5O)[C@@H](O)[C@H](O)[C@H]4O)c12)C(C)OC3=O (stereo not given in full) | inactive |
| C/C=C1\[C@H](O[C@@H]2O[C@H](CO)[C@@H](O)[C@H](O)[C@H]2O)OC=C2C(=O)OCCc3ccc(O)c(c3)Oc3ccc(cc3)CCOC(=O)C[C@H]21 | inactive |
| CCn1cc(NC(=S)Nc2cc(Cl)ccc2OC)c(C(N)=O)n1 | inactive |

| SMILES | Potency |
| --- | --- |
| C[C@@H]1CCN(C(=O)N2CCCC2)C[C@@H]1N(C)c1ncnc2[nH]ccc12 | inactive |
| Cc1oc2ccccc2c1CNC(=O)NCc1cccs1 | inactive |
| C=CC1C(OC2OC(CO)C(O)C(O)C2O)OC=C(C(=O)OC)C1CC(=O)OCC1C(C)C(O)CC1C(CO)COC(=O)CC1C(C(=O)O)=COC(OC2OC(CO)C(O)C(O)C2O)/C1=C\C (stereo not given) | inactive |
| CNC(C)C(=O)NC(C(=O)N1CCCC1c1nc(C(=O)c2ccc(F)cc2)cs1)C1CCCCC1 (stereo not given) | inactive |
| Cc1cc(C)c(Nc2ccnc(Nc3ccc(C#N)cc3)n2)c(C)c1 | inactive |
| Cc1nc(Nc2n[nH]c3c2CN(C(=O)NC(CN(C)C)c2ccccc2)C3(C)C)c2sccc2n1 (stereo not given) | inactive |
| CC1COC2(OC3CC4C5CC(O[C@@H]6O[C@H](C)[C@@H](O[C@@H]7O[C@@H](C)[C@H](O)[C@@H](O)[C@H]7O)[C@H](O)[C@H]6O)C6CC(O)CCC6(C)C5CCC4(C)C3C2C)C(O)C1 (stereo not given in full) | inactive |
| CCN1CCN(Cc2ccc(Nc3ncc(F)c(-c4cc(F)c5nc(C)n(C(C)C)c5c4)n3)nc2)CC1 | inactive |
| CC(=O)NC[C@H]1CN(c2ccc(N3CCN(C(=O)CO)CC3)c(F)c2)C(=O)O1 | inactive |
| COc1cc(C(=O)NC2CCN(C)CC2)c(F)cc1Nc1ncc2c(n1)N(C1CCCC1)CC(F)(F)C(=O)N2C | inactive |
| CC(C)S(=O)(=O)NC[C@H](C)c1ccc(NC(=O)c2cc(F)cc(F)c2)cc1 | inactive |
| N#Cc1ccc(-c2cnc3[nH]cc(NC(=O)c4cccnc4)c3c2)cc1 | inactive |
| Cc1cc(C)cc(C(=O)NOCCCCCC(=O)NO)c1 | inactive |
| NC(=O)Nc1cc(-c2cccc(F)c2)sc1C(=O)NC1CCCNC1 (stereo not given) | inactive |
| C[C@@H]1C(=O)O[C@H]2[C@@H](O)C34[C@H]5C[C@@H](C(C)(C)C)C36[C@@H](OC(=O)[C@@H]6O)O[C@@]4(C(=O)O5)[C@@]12O (stereo not given in full) | inactive |
| C=CC(C)(C)c1[nH]c2ccccc2c1C[C@@H]1NC(=O)[C@H](Cc2c[nH]c3ccccc23)NC1=O | inactive |
| O=C(/C=C/c1ccc(O)cc1)OC1[C@H](O)CC(O)(C(=O)O)C[C@H]1O (stereo not given in full) | inactive |
| NC1(C(=O)NC(CCO)c2ccc(Cl)cc2)CCN(c2ncnc3[nH]ccc23)CC1 (stereo not given) | inactive |
| N#C[C@@H]1CCCN1C(=O)CNC12CC3CC(CC(O)(C3)C1)C2 | inactive |
| NC(=O)[C@H](O[C@@H]1O[C@H](CO)[C@@H](O)[C@H](O)[C@H]1O)c1ccccc1 | inactive |
